Test systems include SK-MEL-2 melanoma; EKVX NSCLC; SN12C renal; UO-31 renal; TK-10 renal; ACHN renal; A498 renal; CCRF-CEM leukemia; MOLT-4 leukemia; SR leukemia.
Holding throughout (assay): NCI-60 one-dose screen, 48 h (100 = growth as untreated, 0 = no growth, -100 = all killed)
Common to all, as to settings: 10 µM unless noted

Molecules are shown by their SMILES. This is part of a sample that, as a whole, favours compounds with a hit. Of some 83,000 tested, about 20% had one in any assay.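 Treatment: one concentration, 48 hours, 96-well format. Scoring: percent growth, with anything below 10 considered active.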 A number with no mark means an inactive call. Active and inactive are the calls of the source.

For `CSc1nc(-c2ccc(F)cc2)c(C#N)c(N2CCOCC2)n1`, the growth with SK-MEL-2 melanoma was 101%; in the assay on EKVX NSCLC, 88.6%; in the assay with SN12C renal, 98.8%; in the assay with UO-31 renal, 80.3%; in the assay with TK-10 renal, 104%; in the assay with ACHN renal it was 90.1%. The growth in the assay on A498 renal was 74.4%; in the assay with CCRF-CEM leukemia, 81%; in the assay with MOLT-4 leukemia, 86.5%; in the assay with SR leukemia, 85.9%.

For the compound `O=C1CC23OC(C(O)c4ccccc4N12)C1C(c2ccccc2)=NOC13` (stereo not given), the growth is 40.8% in the assay on SK-MEL-2 melanoma; 57.7% in the assay with EKVX NSCLC; 42.9% in the assay on SN12C renal; 45.1% in the assay on UO-31 renal; 102% in the assay on TK-10 renal; 52.7% in the assay on ACHN renal. For the same compound, the growth with A498 renal was 71%; in the assay with CCRF-CEM leukemia, 68.3%; in the assay on MOLT-4 leukemia, 37.2%; in the assay with SR leukemia, 22.2%.

With `Cc1nn(-c2ccc(-c3ccc(OC(F)(F)F)cc3)cc2)c2nc(-c3ccccc3)nc(N)c12`, the growth is 101% with SK-MEL-2 melanoma; 97.7% in the assay with EKVX NSCLC; 92.5% in the assay on SN12C renal; 82.4% in the assay on UO-31 renal; 89.7% in the assay on TK-10 renal; 100% in the assay on ACHN renal. In addition, the growth in the assay on A498 renal was 90.2%; in the assay with CCRF-CEM leukemia, 88.9%; with MOLT-4 leukemia, 82.4%; in the assay on SR leukemia, 55.6%.

Take `C#CCN1C(=O)c2ccccc2N(CC#C)C12CCN(Cc1cn(CC(=O)Nc3ccccc3C(N)=O)nn1)CC2`: the growth with SK-MEL-2 melanoma was 98.8%; with EKVX NSCLC it was 78.6%; in the assay on SN12C renal it was 88.9%; in the assay with UO-31 renal it was 59.3%; in the assay on TK-10 renal, 82.8%; in the assay on ACHN renal, 92.5%. Moreover, the growth in the assay with A498 renal is 75.8%; in the assay on CCRF-CEM leukemia, 84.3%; in the assay with MOLT-4 leukemia, 83.2%; with SR leukemia, 64.6%.

`O=C1Nc2ccccc2C12C=C(c1ccccc1)Nc1c2c(-c2ccccc2)nn1-c1ccccc1` (stereo not given): the growth in the assay with SK-MEL-2 melanoma is 80.1%; in the assay on EKVX NSCLC, 53.2%; with SN12C renal, 76.5%; with UO-31 renal it was 62.9%; in the assay with TK-10 renal it was 87.8%; with ACHN renal, 60.4%. The growth was 75.6% in the assay with A498 renal, 25.9% with CCRF-CEM leukemia, 16.4% with MOLT-4 leukemia and 38% with SR leukemia.

For `[2H]c1cc2c(c([2H])c1F)/C(=C/c1[nH]c(C)c(C(=O)NCCN(CC)CC)c1C)C(=O)N2`, the growth in the assay with SK-MEL-2 melanoma is 14.7%; in the assay on EKVX NSCLC, 44.7%; in the assay with SN12C renal, 24.4%; with UO-31 renal, 12.3%; in the assay with TK-10 renal, 62.1%; in the assay on ACHN renal, 25.4%. Also, the growth in the assay with A498 renal is 52.6%; with CCRF-CEM leukemia, 69.5%; in the assay with MOLT-4 leukemia, 20.3%; with SR leukemia, 0.469% (active).

`COc1ccc(-c2cc(C(=O)N3N=C(c4ccc(N)cc4)CC3c3ccc(OC)cc3)c3cc(OC)ccc3n2)cc1` (stereo not given): the growth with SK-MEL-2 melanoma is 64.5%; in the assay with EKVX NSCLC, 68.9%; with SN12C renal, 61.8%; in the assay with UO-31 renal, 56.6%; in the assay on TK-10 renal it was 93.8%; in the assay with ACHN renal, 54.5%. Moreover, the growth in the assay on A498 renal was 71.3%; in the assay on CCRF-CEM leukemia, 63.3%; in the assay with MOLT-4 leukemia, 54.5%; in the assay on SR leukemia, 19.4%.

`O=CN1N=C(c2ccc(Cl)cc2)CC1c1cccc(Nc2ccnc3cc(C(F)(F)F)ccc23)c1` (stereo not given): the growth was 58% in the assay on SK-MEL-2 melanoma; 58.7% in the assay on EKVX NSCLC; 87.7% with SN12C renal; 48.5% in the assay on UO-31 renal; 71% in the assay with TK-10 renal; 61.2% with ACHN renal. In addition, the growth in the assay on A498 renal is 58.6%; in the assay on CCRF-CEM leukemia it was 51.7%; in the assay on MOLT-4 leukemia it was 33.8%; in the assay with SR leukemia, 30%.

Turning to `CO[C@@]12C=C[C@@]34CCC(=O)N3c3ccccc3[C@@H](O1)C4C2`, the growth in the assay with SK-MEL-2 melanoma was 101%; in the assay with EKVX NSCLC, 98.8%; in the assay on SN12C renal, 95.5%; with UO-31 renal, 81.4%; in the assay on TK-10 renal, 95.1%; with ACHN renal, 98.6%. The growth was 109% in the assay with A498 renal, 90.1% in the assay on CCRF-CEM leukemia, 95.9% with MOLT-4 leukemia and 96.9% in the assay with SR leukemia.

As to `C#CCOC(=O)[C@]1(C)CCC[C@]2(C)[C@H]3C[C@H]4C(C(C)C)=C[C@]3(CC[C@H]21)[C@@H]1C(=O)CCC(=O)[C@@H]14`, the growth was 88.2% in the assay with SK-MEL-2 melanoma; 76.1% in the assay on EKVX NSCLC; 86.8% in the assay on SN12C renal; 74.7% with UO-31 renal; 90.7% with TK-10 renal; 93.5% in the assay with ACHN renal. Moreover, the growth in the assay on A498 renal was 66.5%; in the assay with CCRF-CEM leukemia, 67.1%; in the assay with MOLT-4 leukemia, 73.5%; with SR leukemia, 64.9%.

For the compound `C#C[C@@]1(O)[C@@H](CO)O[C@@H](n2cc(Cl)c3c(N)ncnc32)[C@@H]1O`, the growth with SK-MEL-2 melanoma is -20.6% (active); with EKVX NSCLC it was -32.4% (active); in the assay on SN12C renal, 1.7% (active); in the assay on UO-31 renal, -60.1% (active); in the assay on TK-10 renal, -3.3% (active); in the assay with ACHN renal, -12.5% (active). In addition, the growth in the assay on A498 renal was -68.8% (active); with CCRF-CEM leukemia, 5.93% (active); in the assay with MOLT-4 leukemia it was 1.07% (active); in the assay on SR leukemia, 0.983% (active).

For the compound `Cc1c(C(=O)Nc2nc3ccccc3[nH]2)cnn1-c1ccccn1`, the growth was 105% in the assay on SK-MEL-2 melanoma; 103% in the assay on EKVX NSCLC; 114% in the assay with SN12C renal; 104% in the assay on UO-31 renal; 98.3% in the assay with TK-10 renal; 114% in the assay with ACHN renal. For the same compound, the growth with A498 renal was 96.4%; in the assay on CCRF-CEM leukemia, 90.8%; in the assay on MOLT-4 leukemia, 77.5%; in the assay with SR leukemia it was 83.8%.

(Values after PubChem BioAssay (NCI).)
